Measured values from PubChem BioAssay (NCI).
This is part of a sample that, as a whole, favours compounds with a hit. Of some 83,000 tested, about 20% had one in any assay.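 Note: values are percent growth. 100 is the growth of untreated cells, values between 100 and 0 indicate rising inhibition; between -100 and 0 indicates cell death.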 Values without a mark were called inactive. Activity calls are given as the source filed them. Rule for the calls: active = growth percent below 10; inactive = the rest.

Tests used:
Experiment in all cases: NCI-60 one-dose screen, 48 h (100 = growth as untreated, 0 = no growth, -100 = all killed)
Details in all cases: 10 µM unless noted
SR leukemia = test system: SR leukemia
RPMI-8226 leukemia = test system: RPMI-8226 leukemia
OVCAR-8 ovarian = test system: OVCAR-8 ovarian
OVCAR-5 ovarian = test system: OVCAR-5 ovarian
OVCAR-4 ovarian = test system: OVCAR-4 ovarian
SK-OV-3 ovarian = test system: SK-OV-3 ovarian
IGROV1 ovarian = test system: IGROV1 ovarian
OVCAR-3 ovarian = test system: OVCAR-3 ovarian
HS 578T breast = test system: HS 578T breast
NCI/ADR-RES ovarian = test system: NCI/ADR-RES ovarian

SMILES: CC1=NN(c2nc(SCC(=O)Nc3nc4ccc(C)cc4s3)nc(-c3ccccc3)c2C#N)C(=O)C1
- growth (SR leukemia): 87.2%
- growth (RPMI-8226 leukemia): 110%
- growth (OVCAR-8 ovarian): 102%
- growth (OVCAR-5 ovarian): 92.6%
- growth (OVCAR-4 ovarian): 101%
- growth (SK-OV-3 ovarian): 106%
- growth (IGROV1 ovarian): 83.5%
- growth (OVCAR-3 ovarian): 108%
- growth (HS 578T breast): 90.5%
- growth (NCI/ADR-RES ovarian): 100%

SMILES: Cc1nnc(-n2c(O)cc(=O)n(-c3ccccc3)c2=S)nc1/C=C/c1ccc(N(C)C)cc1
- growth (SR leukemia): 36.2%
- growth (RPMI-8226 leukemia): 16.1%
- growth (OVCAR-8 ovarian): 53.3%
- growth (OVCAR-5 ovarian): 82.7%
- growth (OVCAR-4 ovarian): 50.3%
- growth (SK-OV-3 ovarian): 45.6%
- growth (IGROV1 ovarian): 58.1%
- growth (OVCAR-3 ovarian): 44.3%
- growth (HS 578T breast): 47.8%
- growth (NCI/ADR-RES ovarian): 44.6%

SMILES: COC(=O)c1cc(-c2ccc(OC)cc2)[nH]c1N/N=C/c1c(Cl)cccc1Cl
- growth (SR leukemia): -16.4% (active)
- growth (RPMI-8226 leukemia): 10.9%
- growth (OVCAR-8 ovarian): 14.5%
- growth (OVCAR-5 ovarian): 44.3%
- growth (OVCAR-4 ovarian): 40.6%
- growth (SK-OV-3 ovarian): 18.8%
- growth (IGROV1 ovarian): 29%
- growth (OVCAR-3 ovarian): -72.4% (active)
- growth (HS 578T breast): 0.353% (active)
- growth (NCI/ADR-RES ovarian): 20%

SMILES: O=C(COc1ccc(-c2nc3ccccc3[nH]2)cc1)N=Nc1c(O)[nH]c2ccc(Cl)cc12
- growth (SR leukemia): 11.2%
- growth (RPMI-8226 leukemia): 57.4%
- growth (OVCAR-8 ovarian): 11.9%
- growth (OVCAR-5 ovarian): 104%
- growth (OVCAR-4 ovarian): 60.7%
- growth (SK-OV-3 ovarian): 103%
- growth (IGROV1 ovarian): 88%
- growth (OVCAR-3 ovarian): 63.7%
- growth (HS 578T breast): 72.4%
- growth (NCI/ADR-RES ovarian): 107%

SMILES: CCCCCC(=O)OCC(=O)O[C@@H]1C[C@]2(C(C)C)O[C@@]1(C)[C@@H]1CC[C@@H](C)[C@H]1[C@@H]2OC(=O)/C=C/c1ccccc1
- growth (SR leukemia): 76.3%
- growth (RPMI-8226 leukemia): 66.8%
- growth (OVCAR-8 ovarian): 19.9%
- growth (OVCAR-5 ovarian): 112%
- growth (OVCAR-4 ovarian): 75.7%
- growth (SK-OV-3 ovarian): 87.9%
- growth (IGROV1 ovarian): 86.7%
- growth (OVCAR-3 ovarian): 52.9%
- growth (HS 578T breast): -15.5% (active)
- growth (NCI/ADR-RES ovarian): 21.7%

SMILES: O=C(NCCCN1CCOCC1)c1cccc(N2C(=O)/C(=C/c3ccc(F)cc3)SC2=S)c1
- growth (SR leukemia): 98.9%
- growth (RPMI-8226 leukemia): 102%
- growth (OVCAR-8 ovarian): 100%
- growth (OVCAR-5 ovarian): 104%
- growth (OVCAR-4 ovarian): 93.8%
- growth (SK-OV-3 ovarian): 108%
- growth (IGROV1 ovarian): 90.7%
- growth (OVCAR-3 ovarian): 99.5%
- growth (HS 578T breast): 82.2%
- growth (NCI/ADR-RES ovarian): 98.5%

SMILES: CCN(CC)CCOc1ccc(C(=C(C)c2ccc(Cl)cc2)c2ccc(OCCN(CC)CC)cc2)cc1
- growth (SR leukemia): -54.4% (active)
- growth (RPMI-8226 leukemia): -49.8% (active)
- growth (OVCAR-8 ovarian): -47.1% (active)
- growth (OVCAR-5 ovarian): -84.1% (active)
- growth (OVCAR-4 ovarian): -62.1% (active)
- growth (SK-OV-3 ovarian): -79.9% (active)
- growth (IGROV1 ovarian): -86.9% (active)
- growth (OVCAR-3 ovarian): -70.5% (active)
- growth (HS 578T breast): -52.5% (active)
- growth (NCI/ADR-RES ovarian): -68.2% (active)

SMILES: CCN(CC)CCCN1C(=O)c2c(c(C)c3c(oc4cc(O)ccc43)c2C)C1=O
- growth (SR leukemia): 8.28% (active)
- growth (RPMI-8226 leukemia): -30% (active)
- growth (OVCAR-8 ovarian): -39.4% (active)
- growth (OVCAR-5 ovarian): -77.2% (active)
- growth (OVCAR-4 ovarian): -50.2% (active)
- growth (SK-OV-3 ovarian): 105%
- growth (IGROV1 ovarian): -74.5% (active)
- growth (OVCAR-3 ovarian): 118%
- growth (HS 578T breast): 101%
- growth (NCI/ADR-RES ovarian): -40.4% (active)

SMILES: O=c1oc2c(cnc3ccccc32)cc1-c1ccsc1
- growth (SR leukemia): 95%
- growth (RPMI-8226 leukemia): 96.6%
- growth (OVCAR-8 ovarian): 94.6%
- growth (OVCAR-5 ovarian): 114%
- growth (OVCAR-4 ovarian): 88.4%
- growth (SK-OV-3 ovarian): 104%
- growth (IGROV1 ovarian): 103%
- growth (OVCAR-3 ovarian): 108%
- growth (HS 578T breast): 94.9%
- growth (NCI/ADR-RES ovarian): 109%

SMILES: COc1ccc2nc3ccc(OC)cc3c(SCCCN)c2c1
- growth (SR leukemia): -30.8% (active)
- growth (RPMI-8226 leukemia): -22.7% (active)
- growth (OVCAR-8 ovarian): 76.1%
- growth (OVCAR-5 ovarian): 83.2%
- growth (OVCAR-4 ovarian): 63.9%
- growth (SK-OV-3 ovarian): 95%
- growth (IGROV1 ovarian): 97.2%
- growth (OVCAR-3 ovarian): 71.3%
- growth (HS 578T breast): 89.7%
- growth (NCI/ADR-RES ovarian): 86.9%

SMILES: O=[N+]([O-])c1ccc(N/N=C(/C(=N/Nc2ccc([N+](=O)[O-])cc2)c2ccccc2)c2ccccc2)cc1
- growth (SR leukemia): 65.8%
- growth (RPMI-8226 leukemia): 101%
- growth (OVCAR-8 ovarian): 60.4%
- growth (OVCAR-5 ovarian): 82.5%
- growth (OVCAR-4 ovarian): 116%
- growth (SK-OV-3 ovarian): 85.6%
- growth (IGROV1 ovarian): 76.4%
- growth (OVCAR-3 ovarian): 120%
- growth (HS 578T breast): 101%
- growth (NCI/ADR-RES ovarian): 63.7%

SMILES: O=C(Nc1ncc(Cc2ccc(Cl)c(C(F)(F)F)c2)s1)c1ccc2nnsc2c1
- growth (SR leukemia): 57%
- growth (RPMI-8226 leukemia): 40.8%
- growth (OVCAR-8 ovarian): 54.8%
- growth (OVCAR-5 ovarian): 55.8%
- growth (OVCAR-4 ovarian): 50.7%
- growth (SK-OV-3 ovarian): 62.5%
- growth (IGROV1 ovarian): 67.9%
- growth (OVCAR-3 ovarian): 58.5%
- growth (HS 578T breast): 84%
- growth (NCI/ADR-RES ovarian): 40.9%

SMILES: CCC(C)N(c1ccc(Cl)cc1)c1nc(-c2ccc(Br)cc2)cs1 (stereo not given)
- growth (SR leukemia): 83.5%
- growth (RPMI-8226 leukemia): 82.8%
- growth (OVCAR-8 ovarian): 96.7%
- growth (OVCAR-5 ovarian): 103%
- growth (OVCAR-4 ovarian): 96.5%
- growth (SK-OV-3 ovarian): 92.5%
- growth (IGROV1 ovarian): 82.1%
- growth (OVCAR-3 ovarian): 107%
- growth (HS 578T breast): 91.3%
- growth (NCI/ADR-RES ovarian): 102%
